Source: PubChem BioAssay (Tox21)
Records with an inconclusive call do not appear. Values without a mark were called inactive. Active and inactive are the calls of the source. Calls follow the shape of the dose curve; as a rule, active = well fitted cell-killing curve with a large enough effect in the repeat runs; inconclusive = weak or mixed curves; inactive = flat fitted curve, though single readings scatter.

Experiment: qHTS assay to identify small molecule antagonists of the TGF-beta/Smad signaling pathway - cell viability counter screen (AID 1346824); also: nearly all actives have a fitted effect of over 50% in size
Conditions: SBE-bla HEK293T viability, CellTiter-Glo luminescence; series mostly up to 76.8 µM; viability change, negative = cytotoxic: at the top concentration
Method in brief: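 SBE-bla HEK 293T cells, incubated overnight, then compound plus 0.25 ng/mL TGF-beta1 (stock added) for 5 hr at 37 C. Viability was read in the same wells by CellTiter-Glo luminescence after 30 min at room temperature.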
% is scaled to controls: 0 for no effect and ±100 for the full control effect.

| Structure (SMILES) | viability change, negative = cytotoxic | outcome |
| --- | --- | --- |
| Cc1nc2ccccn2c(=O)c1CCN1CCC(C(=O)c2ccc(F)cc2)CC1 | 7.22% [at 35.3 µM] |  |
| CCCCC(=O)O[C@]1(C(=O)CO)[C@@H](C)C[C@H]2[C@@H]3CCC4=CC(=O)C=C[C@]4(C)[C@@]3(F)[C@@H](O)C[C@@]21C | 0.545% |  |
| COc1ccc(C(=O)c2cccc(O)c2)c(OC)c1 | 9.63% |  |
| O=C(CCCN1CCN(c2ccc(F)cc2)CC1)NC1c2ccccc2CSc2ccccc21 (stereo not drawn) | -9.32% [at 35.3 µM] |  |
| C=CCOC(=O)/C=C\C(=O)OCC=C | 11.5% |  |
| O=C(CS)OCCOC(=O)CS | 0.129% |  |
| C[C@@H]1C[C@H]2[C@@H]3CCC4=CC(=O)C=C[C@]4(C)[C@@]3(F)[C@@H](O)C[C@]2(C)[C@H]1C(=O)CO | 2.98% [at 35.3 µM] |  |
| CCCCCCCCSCCO | 0.638% |  |
| COCc1c(C(C)C)nc(C(C)C)c(/C=C/[C@@H](O)C[C@@H](O)CC(=O)O)c1-c1ccc(F)cc1 |  | inactive |
| C(=C\c1ccccc1)/CN1CCN(C(c2ccccc2)c2ccccc2)CC1 | -23.8% [at 35.3 µM] |  |
| COCCOC(=O)C1=C(C)NC(C)=C(C(=O)OC/C=C/c2ccccc2)C1c1cccc([N+](=O)[O-])c1 (stereo not drawn) | -2.83% [at 35.3 µM] |  |
| O=C(CCCCCCC(=O)Nc1ccccc1)NO | 0.977% [at 35.3 µM] |  |
| CCOC(=O)N1CCC(n2c(=O)[nH]c3cc(Cl)ccc32)CC1 | -8.31% [at 35.3 µM] |  |
| Nc1ccc(C(=O)OCCCOC(=O)c2ccc(N)cc2)cc1 | 4.8% |  |
| CCCCCCCCCCCC(=O)[O][Sn]([CH2]CCC)([CH2]CCC)[O]C(=O)CCCCCCCCCCC | -0.12% [at 35.3 µM] |  |
| C[C@]12CCC(=O)C=C1C=C[C@@H]1[C@@H]2CC[C@@]2(C)[C@H]1CC[C@@]21CCC(=O)O1 | 0.632% [at 35.3 µM] |  |
| N#C/C(=C1/SC[C@@H](c2ccc(Cl)cc2Cl)S1)n1ccnc1 | -5.54% [at 35.3 µM] |  |
| NC(=O)Nc1ccc(Cl)c(Cl)c1 | 0.115% |  |
| CC(=O)Oc1ccc(C(=C2CCCCC2)c2ccc(OC(C)=O)cc2)cc1 | 0.47% [at 35.3 µM] |  |

| Structure (SMILES) | viability change, negative = cytotoxic | outcome |
| --- | --- | --- |
| O=C(OCCOCCO)c1ccccc1Nc1cccc(C(F)(F)F)c1 | -6.49% [at 35.3 µM] |  |
| CCOC(=O)[C@@H](C)Oc1ccc(Oc2nc3ccc(Cl)cc3o2)cc1 | -10.1% |  |
| CN(C)CCOC1=Cc2ccccc2Sc2ccc(Cl)cc21 | -22.4% [at 35.3 µM] |  |
| C/C=C/C=C/CCCCCCCO | 8.66% |  |
| CCCCC/C(=C\c1ccccc1)CO | -18.2% |  |
| OC(CCCN1CCCCC1)(c1ccccc1)c1ccccc1 | 0.609% [at 35.3 µM] |  |
| CCCOc1ccc(S(=O)(=O)N2CCN(CC)CC2)cc1-c1nc2c(CC)n(Cc3ccccn3)nc2c(=O)[nH]1 | 7.77% |  |
| CC1CC(=O)NN=C1c1ccc(NCC(C)(C)NCC(O)COc2cc(Cl)ccc2C#N)cc1 (stereo not drawn) | 9.79% [at 35.3 µM] |  |
| O=C(c1ccc(O)cc1)c1ccc(Cl)cc1 | -14.5% |  |
| CCOC(=N)CC(=O)OCC | 0.208% |  |
| O=C(Nc1ccc([N+](=O)[O-])cc1)Nc1ccc([N+](=O)[O-])cc1 | -4.47% [at 35.3 µM] |  |
| NC(=O)N(O)[C@@H]1C=C[C@H](Oc2cccc(Oc3ccc(F)cc3)c2)C1 | -4.37% |  |
| CNC(=S)NC | -7.25% |  |
| COc1cc2c(N3CCN(C(=O)Nc4ccc(OC(C)C)cc4)CC3)ncnc2cc1OCCCN1CCCCC1 | 1.13% [at 35.3 µM] |  |
| CCCC1C(CC)=CC(CC)=CN1c1ccccc1 (stereo not drawn) | -19.2% |  |
| Cc1ccc(S)cc1 | 10.2% |  |
| CCCCCCCC/C=C\CCCCCCCC(=O)OC(CO)CO | 12.3% |  |
| O=C(CCCN1CCC(O)(c2ccc(Br)cc2)CC1)c1ccc(F)cc1 | -16.9% [at 35.3 µM] |  |
| CC1(C)C2=CCCC(C)(C)[C@]23CC[C@H]1C3 | 1.2% |  |
